# According to PubChem BioAssay (NCATS):
# Records with an inconclusive call do not appear. Entries that show only a call come without a potency. Unmarked numbers belong to inactive results. Calls of active or inactive are those of the source. Calls come from the whole dose curve; as a rule, active = well fitted inhibition curve with a large enough effect; inconclusive = small, poorly fitted or top-dose-only effect; inactive = flat fitted curve, though single readings scatter.
# Target: Calcium and integrin-binding protein 1 (Homo sapiens) (UniProt Q99828)
# Sequence (Q99828 whole entry, looked up): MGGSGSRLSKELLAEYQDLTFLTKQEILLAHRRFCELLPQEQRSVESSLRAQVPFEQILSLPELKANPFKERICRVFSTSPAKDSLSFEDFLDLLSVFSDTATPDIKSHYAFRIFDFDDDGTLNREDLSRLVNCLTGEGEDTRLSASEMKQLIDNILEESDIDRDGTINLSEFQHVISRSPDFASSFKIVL
# Test: Primary qHTS for Identification of Calcium Integrin Binding Protein 1 (CIB1) Competitor (AID 1508620);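 note: GST tagged CIB1 binding a fluorescein labelled alphaIIb integrin peptide tracer; top concentration of the series differs between compounds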
# Details: CIB1-GST / FITC-alphaIIb peptide fluorescence polarization; series mostly up to 114 µM
# In short: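 Fluorescence polarization competition: CIB1-GST (1 uM final) preincubated with compound 15 min at room temperature, then FITC-labeled alphaIIb peptide (100 nM final) added for another 15 min. Polarization read at Ex 480/Em 540.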
Compound,Potency,"activity change, negative = inhibition"
C[C@@H]1O[C@@H](O[C@H]2[C@H](O[C@H]3CC[C@@]4(C)C(CC[C@]5(C)C4C=C[C@]46OC[C@@]7(CCC(C)(C)C[C@H]74)[C@@H](O[C@@H]4O[C@@H](C)[C@H](O)[C@@H](O)[C@H]4O)C[C@]65C)[C@]3(C)CO)O[C@H](CO)[C@@H](O)[C@@H]2O[C@@H]2O[C@H](CO)[C@@H](O)[C@H](O)[C@H]2O)[C@H](O)[C@H](O)[C@H]1O (some centres not stated),inactive,–
C=C1C(=O)O[C@@H]2/C=C(\CO)CC/C=C(\CO)[C@H](OC(C)=O)C(OC(=O)C(C)CC)C12 (some centres not stated),inactive,–
O=C(Nc1ccc(N2C(=O)[C@@H]3[C@H](C2=O)[C@@H]2C=C[C@H]3C2)c(Cl)c1)c1ccccn1,inactive,–
COc1ccc(CNCc2cccc3ccccc23)cc1,inactive,–
C[C@H](Nc1cc2c(-c3ccc4c(c3)OCO4)noc2cn1)c1ccccc1,inactive,–
COC1CC(O[C@H]2CC[C@]3(C)C4CC[C@@]5(C)C(=O)[C@]4(CC[C@@H]3C2)CC[C@@H]5C2=CC(=O)OC2)OC(C)C1OC1OC(COC2OC(CO)C(O)C(O)C2O)C(O)C(O)C1O (some centres not stated),inactive,–
CCCCOc1ccc(S(=O)(=O)n2c(C)nc3ccccc32)cc1,inactive,–
O=C1C[C@]23C=CCN4CCC5c6cc7c(cc6N1[C@@]5(CC2)C43)OCO7 (some centres not stated),inactive,–
CC(C)(C)c1ccc(C(=O)Nc2cc(Cl)c(Br)cc2C(=O)O)cc1,inactive,–
C=C(C(=O)O[C@H]1C/C(C)=C/CC/C(CO)=C/[C@H]2OC(=O)C(=C)[C@H]12)C(O)CO (some centres not stated),inactive,–
CC(=O)O[C@H]1CC(C)(C)CC2[C@]13CO[C@@]21CCC2[C@@]4(C)CC[C@H](O[C@@H]5OC[C@H](O[C@@H]6O[C@H](CO)[C@@H](O)[C@H](O)[C@H]6O[C@@H]6OC[C@@H](O[C@@H]7O[C@H](CO)[C@@H](O)[C@H](O)[C@H]7O)[C@H](O)[C@H]6O)[C@H](O)[C@H]5O[C@@H]5O[C@H](CO)[C@@H](O)[C@H](O)[C@H]5O)[C@@](C)(CO)C4CC[C@@]2(C)[C@]1(C)C[C@H]3O (some centres not stated),–,3.35% [at 12.4 µM]
OC1CCC(Nc2nc(-c3ccccc3)nc3[nH]ccc23)CC1 (configuration not stated),inactive,–
CCCCCCOC(=O)/N=C(\N)c1ccc(NCc2nc3cc(C(=O)N(CCC(=O)OCC)c4ccccn4)ccc3n2C)cc1,inactive,–
CC[C@@H](C)[C@@H]1OC2(C=C[C@H]1C)C[C@@H]1C[C@H](C/C=C(\C)[C@H](O[C@H]3C[C@H](OC)[C@H](O[C@H]4C[C@H](OC)[C@H](NC(C)=O)[C@H](C)O4)[C@H](C)O3)[C@H](C)/C=C/C=C3\CO[C@H]4[C@H](O)C(C)=C[C@@H](C(=O)O1)[C@@]34O)O2 (some centres not stated),inactive,–
CC[C@@H](C)Nc1cc(C(=O)NC2CC3CCC(C2)N3c2ccc(C(=O)C3CC3)cn2)c(C)cc1C(N)=O (some centres not stated),inactive,–
C[C@]12CC[C@@H]3c4ccc(O)c(O)c4CC[C@H]3[C@@H]1CCC2=O,inactive,–
NC(=O)CCCSc1nc(N)nc(-c2c(Cl)cc3c4c(cccc24)COC3)n1,inactive,–
CC(C)c1cc(-c2ccc(F)c3ccccc23)nc(N)n1,inactive,–
COc1cc(C(=O)NCC2(N(C)C)CCCC2)cc(OC)c1OCc1ccccc1,inactive,–
CCCn1cc2c(nc(NC(=O)Nc3ccc(OC)cc3)n3nc(-c4ccco4)nc23)n1,inactive,–
C=C(C)C(=O)O[C@H]1C[C@@](C)(O)C2(O)CCC(C)(/C=C3/OC(=O)C(COC)=C31)O2 (some centres not stated),inactive,–
C[C@H]1CC[C@@]2(OC1)O[C@H]1CC3[C@@H]4CC[C@@H]5C[C@@H](O[C@@H]6O[C@H](CO)[C@@H](O[C@@H]7O[C@@H](C)[C@H](O)[C@@H](O)[C@H]7O)[C@H](O)[C@H]6O[C@@H]6O[C@H](CO)[C@@H](O)[C@H](O)[C@H]6O)CC[C@]5(C)C4CC[C@]3(C)[C@H]1[C@@H]2C (some centres not stated),inactive,–
C[C@@H]1CN(CC(=O)N2CC(C)(C)c3ncc(Cc4ccc(F)cc4)cc32)[C@@H](CN2CCOC[C@H]2C)CN1,inactive,–
O=C1NC(=O)C(c2cnc3ccccn23)=C1c1cn2c3c(cc(F)cc13)CN(C(=O)N1CCCCC1)CC2,inactive,–
O=C(Nc1nc2cc(C(F)(F)F)cc(NC3CC3)n2n1)c1cccnc1,inactive,–
C=C1C(=O)O[C@H]2C[C@@H](C)[C@@H]3CCC(=O)[C@@]3(C)C[C@H]12,inactive,–
CC(C)/C=C1\NC(=O)C(C(C)C)n2c1nc1ccccc1c2=O (configuration not stated),inactive,–
